# Screening data: PubChem, National Center for Advancing Translational Sciences (NCATS)
# Compounds with a hit are over-represented: about 1.2% of the library has one in this group of screens.
# KCNH2 3.1 block = qHTS for Inhibitors of KCHN2 3.1: Mutant qHTS; AID 720553, 2013; Potassium voltage-gated channel subfamily H member 2, brain isoform KCNH2 3.1 (human); activity change, % (tested at about 1.8 µM); 340,000 tested, 0.95% active; U2OS KCNH2 3.1, thallium flux FluxOr; stronger effect = lower value;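 active = maximum activity change below -70%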;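 note: thallium influx rate constant from kinetic fluorescence after stimulation buffer; % is set by controls: 0 for no effect and ±100 for the full control effect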
#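 Virally transduced U2OS (3.1 isoform, 4 h infection in dark at RT) → overnight 37 C → FluxOr + Red40 in HBSS/HEPES, 45 min → stimulation buffer, 2 min kinetic read → rate constant vs DMSO controls.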
# hERG WT inh = qHTS for Inhibitors of KCHN2 3.1: Wildtype qHTS; AID 720551, 2013; activity change, % at 1.84 µM; U2OS, BacMam KCNH2, thallium flux FluxOr; stronger effect = lower value; 340,000 tested, 0.37% active;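 active = maximum activity change below -70%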; note: % is set by controls: 0 for no effect and ±100 for the full control effect
#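 U2OS cells were transduced with wild-type KCNH2 virus (2.03 x 10^8 / mL) for 4 h at room temperature, then cultured overnight at 37 C. Thallium flux was read with FluxOr dye. Rate constants were normalized to DMSO controls.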
# Tb PFK block = qHTS Assay to Find Inhibitors of T. brucei phosphofructokinase | Potency, µM (highest dose often 57.5 µM), for the others: at the highest dose activity, negative = inhibition, actives largely listed as inhibitors | 330,000 tested, 0.17% active | T. brucei PFK, ADP-Glo luminescence | ATP-dependent 6-phosphofructokinase (Trypanosoma brucei brucei), O15648; active = well fitted inhibition curve with a large enough effect;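 note: potency is the fitted concentration of half-maximal effect; 0% = uninhibited 1x PFK enzyme wells and -100% = no-enzyme wells; nearly all actives have a fitted effect of over 60% in size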
# Target sequence (O15648 whole entry, looked up): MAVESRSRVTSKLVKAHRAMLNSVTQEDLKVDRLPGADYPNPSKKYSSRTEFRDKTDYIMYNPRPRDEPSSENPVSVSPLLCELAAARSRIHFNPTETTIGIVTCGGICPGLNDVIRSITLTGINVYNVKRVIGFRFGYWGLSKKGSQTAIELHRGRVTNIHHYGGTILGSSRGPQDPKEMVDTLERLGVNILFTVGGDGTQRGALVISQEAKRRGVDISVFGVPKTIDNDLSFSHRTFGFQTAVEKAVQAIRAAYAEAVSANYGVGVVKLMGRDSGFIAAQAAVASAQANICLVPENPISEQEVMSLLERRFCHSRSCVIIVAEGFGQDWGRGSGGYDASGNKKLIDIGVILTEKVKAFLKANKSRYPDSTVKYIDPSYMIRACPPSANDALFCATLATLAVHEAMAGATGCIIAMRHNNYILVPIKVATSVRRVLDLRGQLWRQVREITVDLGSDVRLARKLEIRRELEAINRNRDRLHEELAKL
#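 ADP-Glo luminescence quantified ADP after 45 min at room temperature, with 1.25 nM T. brucei PFK, 0.1 mM ATP and 0.5 mM fructose-6-phosphate in pH 8.0 TEA buffer. qHTS titrations up to 57 µM; curves classified by quality.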
# TSG101-PTAP inh = qHTS Assay for Iinhibitors of HIV-1 Budding by Blocking the Interaction of PTAP/TSG101; Tumor susceptibility gene 101 protein (Homo sapiens), Q99816; Fluorescence polarization, FITC-PTAP peptide / Tsg101 binding; Potency, µM (titrated, usually from 115 µM), for the others: at the top dose activity change, negative = inhibition, hits mostly inhibitors; 340,000 tested, under 10 active; active = well fitted inhibition curve with a large enough effect in the main read-out, with a control signal flat, not every such curve was filed as active; note: potency is the fitted concentration of half-maximal effect; % of control where 0% means no effect
#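 Fluorescence anisotropy tracks displacement of a FITC-tagged PTAP peptide (50 nM) from the Tsg101 binding domain (10 uM), following a 20 min room-temperature incubation at pH 7.5.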
# Numbers without * were called inactive; u = inconclusive; x = not tested or not shown; [ ] = dose if it differs, or a comment.
SMILES,KCNH2 3.1 block,hERG WT inh,Tb PFK block,TSG101-PTAP inh
CN(C[C@H](Cc1ccccc1)N(CCN(CCc1ccccc1)N=O)N=O)N=O,-200*,19,-5%,0%
COc1ccc(CN(C2CCCC2)S(=O)(=O)c2ccc(-n3cnnn3)cc2)cc1,-71*,-39,x,-5%
O=C(c1ccc(-n2cccc2)cc1)N1CCN(Cc2ccccc2)CC1,u,-73*,1%,-4%
COc1cc(NS(=O)(=O)c2ccc(NC(=S)NC(=O)CC(C)C)cc2)nc(OC)n1,-31,-118*,2%,-2%
CC(C)(C)NC(=O)NC(=O)CN1CCCc2ccccc21,-88*,5,3%,-3%
O=C(NC(=S)Nc1ccc(CN2CCOCC2)cc1)c1ccco1,-9,-3,4%,-3%
Nc1nn(-c2ccccc2)nc1C(=O)OCc1ccccc1,-9,-1,0%,0%
S=c1nc(Cc2ccc(Cl)cc2)[nH]c2ccccc12,2,-150*,-1%,-1%
O=C(N/N=C/c1sc(N2CCOCC2)nc1-c1ccccc1)c1ccccc1F,-4,0,-3%,-2%
c1ccc(CN2CCC(Nc3nc(-c4cccs4)nc4ccccc34)CC2)cc1,-73*,x,2%,-1%
COc1ccc2[nH]c(=O)c(-c3nnn(-c4ccc(F)cc4)n3)cc2c1,5,-7,x,-2%
CCN(C[C@H]1N[C@@](Cc2ccccc2)(C(=O)OC)[C@H]2C(=O)N(C)C(=O)[C@@H]12)C(=O)COC,27,17,1%,-3%
CCOC(=O)/C(C#N)=C\c1cc(C)n(-c2ccccc2)c1C,-1,-7,1%,-2%
COc1ccc(OC(C)C(=O)Nc2ccc(F)cc2F)cc1 (stereo not drawn),-190*,-136*,1%,0%
CCOC(=O)c1c(N)c2cc([N+](=O)[O-])ccc2n1C,-97*,-7,1%,6%
CC(O)CNCCNCc1c(OCc2ccccc2)ccc2ccccc12 (stereo not drawn),-19,29,9%[0.46 µM],1%
COc1ccc(C(=O)NC(C)CCc2ccccc2)cc1[N+](=O)[O-] (stereo not drawn),3,-6,3%,0%
COCCN(Cc1nc2ccccc2c(=O)[nH]1)C(=O)COc1cccc(C(C)=O)c1,13,-5,-9%,-6%
COc1ccc(C(=O)C(c2ccccc2)N2CCOCC2)cc1 (stereo not drawn),13,10,0%,-7%
CCN(CC)CCCN(C(=O)c1cccs1)c1nc(-c2ccc(OC)cc2)cs1,u,27,-1%,-7%
COC(=O)c1c(NC(=O)CCCC(=O)O)sc(C)c1C,-83*,4,1%,-3%
Cn1nccc1NC(=O)COCC(=O)O,22,4,-1%,0%
COc1cccc(CNC(=O)c2nnn(CC(=O)Nc3ccc(Br)cc3)c2N)c1,35,-7,-1%,-1%
CCCn1nc(C(=O)Nc2cccc(S(=O)(=O)N(C)c3ccccc3)c2)c2ccccc2c1=O,-34,-22,5%,-1%
COC(=O)[C@@]12CCCCN1[C@H](c1ccc(-c3ccc(F)cc3)c(OC)c1)[C@H]1C(=O)N(C)C(=O)[C@H]12,-95*,-7,-1%,-1%
SMILES,KCNH2 3.1 block,hERG WT inh,Tb PFK block,TSG101-PTAP inh
CCOC(=O)C1CCCN(Cc2nc(N)nc(Nc3ccc(Cl)cc3)n2)C1 (stereo not drawn),u,-9,3%,-8%
Cc1csc(NC(=O)CSc2nc(C(C)C)nc3ccccc23)n1,7,-3,18%,-11%
Cc1ncc(CN2CCCC(C(=O)Nc3ccc(-c4cccc(F)c4)cc3)C2)n1C (stereo not drawn),-84*,-17,-1%,-3%
COc1ccc(CCc2nnc(CCC(=O)N(C)Cc3ccncc3C)o2)cc1,-72*,1,4%,-3%
O=C(COC(=O)c1ccccc1-n1cnnn1)c1ccc(Br)cc1,-1,5,-3%,0%
C=CCNC(=O)CN1CCC(c2nc3cc(C)c(C)cc3[nH]2)CC1,1,52,-4%,-1%
